Measured values from publication PMC4336329 (PLoS ONE, 2015).
In all, about 310,000 compounds went through this assay and about 14,000 (4.5%) showed an effect of 50% or more. The effect is printed as a negative number. The entries come from a sample that favours strong results as a whole.

Target: human ether-à-go-go-related gene (hERG) potassium channel (human, UniProt Q12809)
Assay: primary screen, population patch clamp on CHO cells stably expressing hERG; higher = less effect of the substance
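Note: peak tail current of the secondary pulse compared with the same well before compound.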

Sequence of human ether-à-go-go-related gene (hERG) potassium channel (Q12809 whole entry, looked up): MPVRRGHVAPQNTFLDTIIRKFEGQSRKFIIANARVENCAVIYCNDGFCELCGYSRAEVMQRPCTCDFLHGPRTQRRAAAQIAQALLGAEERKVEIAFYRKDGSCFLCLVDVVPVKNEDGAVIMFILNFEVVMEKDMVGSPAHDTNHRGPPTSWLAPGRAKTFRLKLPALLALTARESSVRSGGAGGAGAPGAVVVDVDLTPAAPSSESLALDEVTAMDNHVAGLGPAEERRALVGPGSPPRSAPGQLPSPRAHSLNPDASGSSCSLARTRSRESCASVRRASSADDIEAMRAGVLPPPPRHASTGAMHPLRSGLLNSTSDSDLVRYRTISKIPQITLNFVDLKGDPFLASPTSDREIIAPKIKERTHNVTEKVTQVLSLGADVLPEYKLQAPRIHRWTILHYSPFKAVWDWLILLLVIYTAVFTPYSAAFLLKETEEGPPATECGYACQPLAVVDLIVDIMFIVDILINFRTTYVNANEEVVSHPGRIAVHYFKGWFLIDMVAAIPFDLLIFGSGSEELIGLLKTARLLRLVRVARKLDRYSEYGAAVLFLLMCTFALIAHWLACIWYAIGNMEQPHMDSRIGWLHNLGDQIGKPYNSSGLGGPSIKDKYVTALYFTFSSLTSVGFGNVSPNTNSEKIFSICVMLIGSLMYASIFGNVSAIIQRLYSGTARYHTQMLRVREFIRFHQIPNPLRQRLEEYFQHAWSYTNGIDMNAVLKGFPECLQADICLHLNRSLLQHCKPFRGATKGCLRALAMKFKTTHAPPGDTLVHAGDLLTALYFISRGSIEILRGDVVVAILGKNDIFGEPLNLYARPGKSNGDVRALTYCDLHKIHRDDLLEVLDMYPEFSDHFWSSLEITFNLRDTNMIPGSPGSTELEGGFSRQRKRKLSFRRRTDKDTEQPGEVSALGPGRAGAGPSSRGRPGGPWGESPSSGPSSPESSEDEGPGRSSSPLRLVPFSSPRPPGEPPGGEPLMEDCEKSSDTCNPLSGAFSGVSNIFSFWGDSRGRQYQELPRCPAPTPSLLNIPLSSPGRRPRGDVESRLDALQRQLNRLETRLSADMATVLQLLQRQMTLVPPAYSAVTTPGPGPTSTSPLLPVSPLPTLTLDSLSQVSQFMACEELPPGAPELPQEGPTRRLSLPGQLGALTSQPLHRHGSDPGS

| Compound | hERG current change (%, negative = inhibition) at 10uM [%] |
| --- | --- |
| Cc1ccccc1-c1nc(CN2CCC(C(=O)NCc3cccnc3)CC2)c(C)o1 | -32.8 |
| O=C(COC(=O)c1ccccc1)Nc1cc(S(=O)(=O)N2CCCCCC2)ccc1Cl | 7.5 |
| C/C(=N\NC(=O)Cn1nc(C)cc1C)c1ccc([N+](=O)[O-])cc1 | -17.6 |
| Cc1cc2oc(=O)cc(C)c2cc1NC(=O)CCC(=O)O | 7.75 |
| Cc1ccc([C@@H]2C[C@H]3CN(Cc4cccc(Cl)c4)C(=O)[C@]34CCCN24)o1 | -34.3 |
| CCOCCCNC(=O)CN1N=C(c2ccc(C)cc2)CCC1=O | -73.9 |
| CC(=O)N1CCN(CCN2C(C)=CC(=C(C#N)C#N)C=C2C)CC1 | -3.8 |
| CC(C)C(OC(=O)CN1C(=O)COc2ccccc21)C(=O)NC1CCCCC1 (centres unmarked) | -9.89 |
| C=CCn1c(SCC(=O)NC(=O)c2cccc([N+](=O)[O-])c2)nnc1-c1ccccc1F | -15.5 |
| COc1ccc(CN(C)CC(=O)Nc2ccc(Cl)cc2F)c(OC)c1.O=C(O)C(=O)O | -16.1 |
| CCCCn1c(CN2CCN(c3cccc(Cl)c3)CC2)nc2c1c(=O)[nH]c(=O)n2C | 5.59 |
| CNC(=O)COC(=O)c1cc(-c2ccccc2)nn1-c1ccccc1 | -5.35 |
| CCOC(=O)N1CCN(C(=O)C2CCCN(S(=O)(=O)c3cc(C)ccc3OC)C2)CC1 (centres unmarked) | -5.57 |
| Cc1ccc(C(=O)NCCN2C3=NC[C@H](C(C)C)N3C[C@H]2Cc2ccc(O)cc2)cc1Br | -26.3 |
| Cc1ccc(-n2ncc3c(NCCCN4CCOCC4)ncnc32)c(C)c1 | -10.3 |
| O=S(=O)(c1ccc(C(F)(F)F)cc1)N1CCCN(c2ccc(C(F)(F)F)cn2)CC1 | 5.3 |
| CCOc1ccc(S(=O)(=O)N(CC)CC(=O)N2CCOCC2)cc1C | 6.73 |
| COc1cc(CNC2CCCC2)c(Br)cc1OC1CCCC1.Cl | -45.9 |
| CCOC(=O)CSc1nnc(CNc2ccc(Cl)cc2)n1Cc1ccccc1 | -21.8 |
| O=C(CCOc1ccccc1)Nc1ccnn1C1CCN(Cc2ccc(F)cc2)CC1 | -59.1 |
| CC(C)OCC(O)CN1CCN(C(c2ccccc2)c2ccccc2)CC1.Cl (centres unmarked) | -58.1 |
| N#Cc1c(NC(=O)CSc2ncccn2)oc(-c2ccccc2)c1-c1ccccc1 | 25.2 |
| CC(Sc1nnc(CN2CCCC2)n1Cc1ccccc1)C(=O)Nc1ccccc1 (centres unmarked) | -43.1 |
| COc1cc(CN2CCN(C(=O)c3ccc(-c4ccccc4)cc3)CC2)cc(OC)c1OC.O=C(O)C(=O)O | -54.7 |

| Compound | hERG current change (%, negative = inhibition) at 10uM [%] |
| --- | --- |
| Cc1ccccc1NC(=O)Cc1cn(C)c2ccccc12 | 15.1 |
| c1ccc(Cn2c(CN3CCCC3)nc3ccccc32)cc1 | -64.6 |
| CCS(=O)(=O)Nc1ccc(-c2cc(-c3ccccc3)c3cc(C)ccc3n2)cc1 | 0.812 |
| COc1ccccc1-c1nnc(SCC(=O)Nc2nc(-c3ccccc3)cs2)n1C | -71.8 |
| CN(C)c1ccc(NC(=O)CN2CCC(C(=O)c3ccc(F)cc3)CC2)cc1 | -32.1 |
| Cc1ccc(S(=O)(=O)NC(CC(=O)N2CCC3(CC2)OCCO3)c2ccco2)cc1 (centres unmarked) | 3.51 |
| CCN1CCN(c2ncnc3scc(-c4ccc(C)c(C)c4)c23)CC1 | -76.4 |
| CN(c1ccc(C(=O)N2CCOCC2)cc1[N+](=O)[O-])C1CCCCC1 | -23.1 |
| CCCCCCOC(=O)c1ccc(NC(=O)c2cc(OC)c(OC)c(OC)c2Br)cc1 | 5.84 |
| O=c1c2ccccc2nc(/C=C/c2ccc([N+](=O)[O-])o2)n1CCCO | -51.7 |
| CCOCCCn1c(SCC(=O)Nc2ccccc2OC)nc2ccccc2c1=O | -45 |
| O=C(CN1CCN(c2ccccn2)CC1)Nc1ccc([N+](=O)[O-])cc1C(=O)Nc1ccccc1F | -34.7 |
| Brc1cnc(N2CCCCC2)nc1N1CCOCC1 | -6.45 |
| CCCC/C(O)=C1\C(=O)CC(C)(C)CC1=NCCCCCC(=O)O | 7.59 |
| COc1ccc(S(=O)(=O)c2c(O)c3ccc(C(=O)Nc4ccccc4F)cc3[nH]c2=O)cc1 | -0.579 |
| COc1ccc(CN2CCN(CCc3ccccc3)C(CCO)C2)cc1Cn1cncn1 (centres unmarked) | -35.8 |
| CC(C)(C)C(=O)N1CCN(c2ccc([N+](=O)[O-])c(NCC3CCCO3)c2)CC1 (centres unmarked) | -20.8 |
| c1ccc(Cc2noc(CN3CCC(CN4CCOCC4)CC3)n2)cc1 | 4.64 |
| Cc1cc(-c2ccccc2)cc(-c2ccccc2)[n+]1C.[Cl-] | -13.6 |
| CCN(CC)S(=O)(=O)c1cc(C)c(C)cc1OCC(=O)NC1CCCC1 | -23.1 |
| CC(C(=O)Nc1ccccc1F)N1CCN(C)CC1.O=C(O)C(=O)O (centres unmarked) | 11.9 |
| Cn1c(CCC(=O)OCC(=O)Nc2ccc(Oc3ccccc3)cc2)nc(=O)c2ccccc21 | -53.3 |
| O=C(NCC1CCCO1)C1CCN(C2CCN(CCCC3CCCC3)CC2)CC1 (centres unmarked) | -58 |
